Among the data in PubChem BioAssay AID493203 (National Center for Advancing Translational Sciences (NCATS), 2011) are Potency values, retold here.

Records with an inconclusive call do not appear. Entries that show only a call come without a potency. Calls of active or inactive are those of the source. The call rests on the fitted dose curve; in most records, active means well fitted activation curve with a large enough effect; inconclusive means small, poorly fitted or top-dose-only effect; inactive means flat fitted curve, though single readings scatter.
Potency means the concentration at half of the fitted maximal effect.

The test in a line: qHTS Assay for NPC1 Promoter Activators: Initial hit validation from the primary screen. The following applies: Huh7 NPC1 promoter-luciferase reporter, luminescence, 24 h; series mostly up to 46.1 µM. From the text:
NIH Chemical Genomics Center [NCGC] NIH Molecular Libraries Probe Production centers Network [MLPCN] MLPCN Grant: MH089375-01A1 Assay Submitter (PI): Yiannis A. Ioannou NCGC Assay Overview: Niemann Pick Type C (NPC) is a rare neurodegenerative lipidosis that is characterized by lipid storage in the endosomal/lysosomal system. Treatment modalities for this devastating disease are currently non-existent due to the severe obstacles associated with accessing the central nervous system with proteins or genes. The majority of mutations causing NPC disease are missense mutations that are distributed throughout the length of the NPC1 protein, with the most prevalent being the I1061T allele. Although NPC1 mutant proteins may be functional, they are typically trapped in the ER due to misfolding. […] We have developed and optimized a cell based luciferase reporter assay in 1536 well format for the identification of up-regulators of the mutant NPC1 promoter. This assay presents data on the validation of hits from the primary screen.
The NPC1 promoter is cloned in front of the luciferase reporter gene, therefore NPC promoter activation results in luciferase expression. Frozen stock of the NPC1 promoter transfected Huh7 cells were obtained from the laboratory of Dr. Yiannis Ioannou (The Mount Sinai School of Medicine, New York, NY). Cells were propagated and maintained at NCGC in medium containing RPMI-1640 supplemented with 10% FBS, 2mM L-glutamine, and 50ug/ml penicillin/streptomycin. Cells were harvested in and plated for assays in OP-MEM I reduced-serum medium supplemented with 10% FBS. The Amplite luciferase reporter gene assay kit was purchased from ABD Bioquest and prepared/stored according to manufacturers recommendations. qHTS Assay Setup: 1. Dispensed 5ul of Huh7 cells stably expressing NPC1-luciferase at a density of 1500 cells per well 1536-well plates. 2. Incubate cells at 37C, 5% CO2, and 95% humidity for 2 hours. 3. Transferred 23nl per well of compound in DMSO solution. 4. Incubated at 37C, 5% CO2, and 95% humidity for 24 hours. 5. Dispensed 3ul per well of Amplite reagent(ABD Bioquest) per well. 6. Incubate at ambient for 10 minutes. 7. Read using the luminescence protocol on the ViewLux plate reader (Perkin Elmer).
On the technique in general: qHTS replaces the single test concentration by a dilution series.
In the case of `Cc1cccc(NC(=O)CSc2nc3ccccc3o2)c1`, the Potency entry is “inactive”.
The same measure for `CCOc1ccc(S(=O)(=O)NCc2ccccc2)cc1C(N)=O`: “inactive”.
The same measure for `COc1ccc(/C=C\c2onc(C)c2S(=O)(=O)N2CCC(C(=O)NCCC(C)C)CC2)cc1`: “inactive”; for `NC(=O)C1(NC(=O)[C@@H]2CC3(CC(c4cccc(NC(=O)[C@@H]5CCC(=O)N5)c4)=NO3)CN2C(=O)c2ccccc2)CC1` (stereo not given in full): “inactive”.
In the case of `CCN(CC(=O)N(CC(C)C)c1c(N)n(CC(C)C)c(=O)[nH]c1=O)Cc1nc2ccccc2c(=O)[nH]1`, the Potency entry was “inactive”.
Consider `O=C(O)CSc1nnc(-c2ccncc2)n1CCc1ccccc1`, for which the Potency result is “inactive”.
Take `COC(=O)c1sccc1NC(=S)OC`: the Potency result was “inactive”.
The same measure for `Cc1ccc(C#N)c(SCC(=O)Nc2nccs2)n1`: 1.12 µM (active); for `CNC(=O)Cn1nc(C)c2ccccc2c1=O`: “inactive”.
On to `COc1ccc(S(=O)(=O)N2CCCC(C(=O)NCc3ccncc3)C2)cc1Cl` (stereo not given), for which the Potency result is “inactive”.
On to `O=C(CSc1nnc(Cc2cc(=O)[nH]c(=O)[nH]2)n1-c1ccc(Cl)cc1)NC1CCCC1`, for which the Potency entry was “inactive”.
The same measure for `O=C(N/N=C/c1ccc(-c2ccc(Br)cc2)o1)c1ccc2c(c1)OCO2`: “inactive”; for `COc1ccc(NC(=O)CCCN2C(=O)C(c3ccccc3)Oc3cccnc32)cc1OC` (stereo not given): “inactive”; for `CCOC(=O)CSc1nc2cc(C)ccc2cc1C#N`: 0.499 µM (active).
Regarding `Cc1nc(SCC(=O)NC(=O)NC(C)(C)C)nc(C)c1C`, the Potency result was “inactive”.
Turning to `O=C(CCNC(=O)c1ccc(Br)o1)NCc1ccc(Cl)cc1`, the Potency entry was “inactive”.
The same measure for `Nc1ccc(C(=O)Nc2ccccc2N)cc1`: 15.8 µM (active); for `CC1=C(C(=O)OC2CCCC(C)C2)C(c2ccccc2)NC(=O)N1` (stereo not given): “inactive”.
Turning to `N#C/C(=N\Nc1ccc(Cl)cc1)C(=N)N1CCCCC1`, the Potency was 0.281 µM (active).
Take `CC1CCCN(S(=O)(=O)c2ccc(C(=O)Nc3nnc(-c4ccncc4)o3)cc2)C1` (stereo not given): the Potency entry is “inactive”.
The same measure for `CCOc1cc(C2C(C#N)=C(N)Oc3n[nH]c(C)c32)ccc1OCCN1CCOCC1` (stereo not given): “inactive”; for `O=[N+]([O-])c1cnccc1Nc1ccc(F)cc1`: “inactive”.
The same measure for `CCCCCCOc1ccc(OC(=O)c2cccnc2)cc1`: 19.9 µM (active).
The same measure for `COc1ccc(OC)c(S(=O)(=O)N2CCN3CCCC3C2)c1` (stereo not given): “inactive”; for `COc1ccc(NC(=O)CN(C)C(=O)c2ccc(=O)[nH]c2)cc1`: “inactive”; for `CN(C)C(=O)[C@H]1C[C@H]1[C@@H](O)[C@H](CO)NC(=O)[C@H](COCc1ccccc1)NC(=O)OC(C)(C)C`: “inactive”.
In the case of `C=CCn1c(C)nnc1SCC(=O)Nc1nccs1`, the Potency result was “inactive”.
The same measure for `O=C(CN1C(=O)COc2ccc(Cl)cc21)NCC1CCCO1` (stereo not given): “inactive”.
The same measure for `CN(C)C(CNC(=O)CNC(=O)c1ccc2ccccc2c1)c1ccccc1` (stereo not given): “inactive”; for `COc1cccc(C2Nc3ccccc3NC3=C2C(=O)CC(C)(C)C3)c1` (stereo not given): “inactive”; for `COc1ccc(C)cc1N(C(=O)CNC(=O)c1ccco1)C(C(=O)NC1CCCC1)c1cccnc1` (stereo not given): “inactive”.
The same measure for `O=C(CCCC(=O)N(CC(=O)NC1CCCCC1)c1cccc(F)c1)Nc1ccccn1`: “inactive”.
As to `O=C(CCc1cccc(Cl)c1)NC1CCCN(Cc2ccccc2F)C1` (stereo not given), the Potency result is “inactive”.
In the case of `CC1(C)CC(=O)c2c(O)c(-c3ccccc3)c(=O)n(-c3ccccc3)c2C1`, the Potency entry is “inactive”.
As for `COc1ccccc1OCCCC(=O)NCc1ccco1`, the Potency entry is “inactive”.
Turning to `Cc1csc(NC(=O)CSc2nnc(-c3ccncc3)o2)n1`, the Potency was 15.8 µM (active).
As to `COc1cccc(CNC(=O)CN(c2cc(C)cc(C)c2)S(=O)(=O)c2c(C)noc2C)c1`, the Potency result was “inactive”.
Consider `C=CCc1ccc(OCCOCCNCCOC)c(OC)c1`, for which the Potency result was “inactive”.
`Cc1cccc(C)c1NC(=O)Nc1cccs1`: the Potency entry was “inactive”.
The same measure for `COC(=O)c1cn(NC(=O)C2CCCCC2)c(=O)c2ccccc12`: “inactive”.
